High-throughput results as filed in PubChem BioAssay.
Shown are actives, neighbours in structure and some others; about 21% of the full set was active somewhere.
DT40 TDP1 CPT: qHTS for Inhibitors of human tyrosyl-DNA phosphodiesterase 1 (TDP1): qHTS in cells in presence of CPT; chicken DT40 Tdp1-/-;hTDP1 cells + 20 nM CPT, ATP luminescence, 48 h; Potency, µM (titrated, usually from 46.2 µM), most hits filed as inhibitors; 420,000 tested, 12% active; AID 686979, 2013; note: nearly all actives have a fitted effect of over 55% in size
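Chicken DT40 Tdp1-/- cells stably complemented with human TDP1 were seeded at 400 cells/well in medium containing 20 nM camptothecin, exposed to pin-transferred compounds, and grown at 37 °C for at least 48 hr. Viability was read as ATP luminescence.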
DT40 TDP1 no CPT: qHTS for Inhibitors of human tyrosyl-DNA phosphodiesterase 1 (TDP1): qHTS in cells in absence of CPT | DT40 Tdp1-/- hTDP1 cells, no CPT, ATP luminescence, 48 h | Potency, µM (highest dose often 46.2 µM), usual class: inhibitors | 420,000 tested, 15% active | AID 686978, 2013; note: nearly all actives have a fitted effect of over 55% in size
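Growth of hTDP1-complemented DT40 Tdp1-knockout cells is measured by ATP luminescence after at least 48 hr compound exposure at 37 °C, with DMSO substituting for the 20 nM CPT used in the parallel screen.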
RORg inh: qHTS for inhibitors of ROR gamma transcriptional activity | Nuclear receptor ROR-gamma (Mus musculus), P51450 | Drosophila S2 Gal4-RORgamma UAS-luciferase reporter, 20 h | Potency, µM (doses to about 53.6 µM), most hits filed as inhibitors | 310,000 tested, 5.4% active | AID 2551, 2010; note: nearly all actives have a fitted effect of over 60% in size
Target sequence (P51450 whole entry, looked up, the tested form may be a part): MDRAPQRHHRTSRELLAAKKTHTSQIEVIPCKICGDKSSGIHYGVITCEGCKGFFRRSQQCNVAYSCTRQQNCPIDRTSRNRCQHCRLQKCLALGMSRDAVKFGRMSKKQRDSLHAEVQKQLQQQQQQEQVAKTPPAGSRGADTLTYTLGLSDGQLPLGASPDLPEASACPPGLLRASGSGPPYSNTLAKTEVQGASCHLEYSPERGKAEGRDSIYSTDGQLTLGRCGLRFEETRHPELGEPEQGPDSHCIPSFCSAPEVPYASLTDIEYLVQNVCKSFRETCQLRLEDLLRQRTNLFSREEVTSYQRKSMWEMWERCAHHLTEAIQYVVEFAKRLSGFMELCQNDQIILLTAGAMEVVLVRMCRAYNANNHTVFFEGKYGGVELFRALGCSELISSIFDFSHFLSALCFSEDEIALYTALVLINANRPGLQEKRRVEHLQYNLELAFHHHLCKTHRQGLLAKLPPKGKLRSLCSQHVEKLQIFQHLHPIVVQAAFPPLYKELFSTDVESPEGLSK
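Luciferase reporter read in Schneider cells carrying Gal4-RORγ (mouse) and UAS-Photinus luciferase; cells given compound 1 h before 700 uM copper sulfate induction, then incubated 20 h at ambient temperature.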
IL-1B inflam inh: qHTS for Inhibitors of Inflammasome Signaling: IL-1-beta AlphaLISA Primary Screen; activity change, % at 57.5 µM; AID 743279, 2014; 360,000 tested, 4.7% active; THP-1 LPS/ATP IL-1B secretion, AlphaLISA, 16 h; hits give low values; in the data active = activity change below about -50%; inconclusive = mostly about -30% to -49%
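THP-1 cells pretreated 1 hr with compounds (up to 57.5 uM final), then stimulated with LPS (250 ng/mL final) plus ATP (1.25 mM final); secreted IL-1B measured by AlphaLISA after 16 hr, decreased signal indicating inhibition.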
VP16 counter: VP16 counterscreen qHTS for inhibitors of ROR gamma transcriptional activity | 310,000 tested, 3.5% active | Potency, µM (series often up to 53.6 µM), hits mostly inhibitors | AID 2546, 2010 | Drosophila S2 Gal4-VP16 UAS-luciferase, luminescence, 20 h;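 note: Gal4-VP16 expression switched on by copper sulfate through the metallothionein promoter; nearly all actives have a fitted effect of over 50% in size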
ELG1 repair inh: qHTS screen for small molecules that inhibit ELG1-dependent DNA repair in human embryonic kidney (HEK293T) cells expressing luciferase-tagged ELG1; HEK293T ELG1-luciferase reporter, luminescence, 16 h; DNA damage induced by 5-fluorouridine; Potency, µM (titrated, usually from 46.1 µM), usual class: inhibitors; AID 504467, 2011; 330,000 tested, 2.3% active; note: nearly all actives have a fitted effect of over 55% in size
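Cells (2,000 per well) received 5-fluorouridine plus test compound or DMSO and were incubated 16 hr at 37 °C, 5% CO2. Luciferase activity was read by luminescence 30 min after ONE-Glo addition; signal suppression marked inhibition of damage-induced ELG1 function.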
A number is an active result. Unless noted, calls come from the whole dose curve; as a rule, active = well fitted curve in the direction sought with a large enough effect; inconclusive = small, poorly fitted or top-dose-only effect, or another doubt; inactive = no such curve, though single readings can be large; an effect the other way counts as inactive or inconclusive.

Screening O=c1c2sccc2nc(SCc2cc(=O)n3cc(Br)ccc3n2)n1Cc1ccccn1 returned DT40 TDP1 CPT 20.6µM, DT40 TDP1 no CPT 20.6µM, RORg inh inactive, IL-1B inflam inh -53.3, VP16 counter inactive and ELG1 repair inh inconclusive.
Cc1nn(-c2ccccc2)c(C)c1/C=N/NC(=O)c1cc(-c2ccc(Cl)s2)[nH]n1 was read as DT40 TDP1 CPT 4.61µM, DT40 TDP1 no CPT 4.11µM, RORg inh inconclusive, IL-1B inflam inh inactive, VP16 counter inactive and ELG1 repair inh inconclusive.
For Cc1nn(CC(=O)c2ccc3c(c2)OCCO3)c(=O)c(C#N)c1C the results were DT40 TDP1 CPT inactive, DT40 TDP1 no CPT inactive, IL-1B inflam inh inactive and ELG1 repair inh inactive.
`COC1(OC)C(/C=C/c2ccc(Cl)cc2)C(C#N)(C#N)C1(OC)OC` (stereo unspecified) gave DT40 TDP1 CPT 8.2µM, DT40 TDP1 no CPT 8.2µM, RORg inh inconclusive, IL-1B inflam inh -102, VP16 counter inconclusive and ELG1 repair inh inconclusive.
Screening Cc1nc(SC(C)C(=O)NC2CCCC2)c2ccccc2n1 (stereo unspecified) returned DT40 TDP1 CPT inactive, DT40 TDP1 no CPT inconclusive, IL-1B inflam inh inactive and ELG1 repair inh inactive.
For Cc1cc2oc(C(=O)Nc3ccc(S(N)(=O)=O)cc3)cc(=O)c2cc1C the results were DT40 TDP1 CPT inactive and DT40 TDP1 no CPT inactive.
N#Cc1c(NC(=O)c2ccc(Cn3cc(Br)cn3)o2)sc2c1CCCCC2 was read as DT40 TDP1 CPT inconclusive, DT40 TDP1 no CPT inactive, RORg inh inconclusive, IL-1B inflam inh inactive, VP16 counter inactive and ELG1 repair inh inactive.
`c1ccc2c(NCCN3CCOCC3)nc(-c3ccc4c(c3)OCO4)nc2c1` gave DT40 TDP1 CPT inconclusive, DT40 TDP1 no CPT inconclusive, RORg inh inactive and VP16 counter inactive.
Screening Cc1ccc(S(=O)(=O)Nc2ccc3c(c2)OCCO3)c(C)c1NS(C)(=O)=O returned DT40 TDP1 CPT inconclusive, DT40 TDP1 no CPT 10µM, RORg inh inactive, IL-1B inflam inh inactive, VP16 counter inactive and ELG1 repair inh inactive.
`CN(C)C(=O)CCc1ccc2c3c([nH]c2c1)[C@]1(CCc2ccccc2)[C@@H](C(=O)N2CCCCC2)C[C@H](CC(=O)NCc2cccc(C(F)(F)F)c2)C(=O)N1CC3` gave DT40 TDP1 CPT inconclusive, DT40 TDP1 no CPT 20.6µM, IL-1B inflam inh -71.0 and ELG1 repair inh inconclusive.
CCN1C(=O)/C(=C2\C=Cc3ccccc3N2CC)SC1=S was read as DT40 TDP1 CPT 15µM, DT40 TDP1 no CPT 18µM, RORg inh inactive, IL-1B inflam inh inactive, VP16 counter inactive and ELG1 repair inh inactive.
Screening CCCCNC(=O)C1(C)CCN1Cc1ccc(C(=O)OCC)cc1 (stereo unspecified) returned DT40 TDP1 CPT inconclusive, DT40 TDP1 no CPT inconclusive and IL-1B inflam inh inactive.
Screening CC1CN(S(=O)(=O)c2cccc(-c3csc(-c4ccccc4)n3)c2)CC(C)O1 (stereo unspecified) returned DT40 TDP1 CPT inconclusive, DT40 TDP1 no CPT 25.9µM, RORg inh inactive, IL-1B inflam inh inactive, VP16 counter inactive and ELG1 repair inh inactive.
Screening COc1ccc(Cl)cc1NC(=O)CSc1nc2ccccc2nc1N1CCCCC1 returned DT40 TDP1 CPT inconclusive and DT40 TDP1 no CPT 21µM.
For COc1ccc(C(=O)NC(=S)Nc2cccc(S(=O)(=O)N3CCOCC3)c2)cc1 the results were DT40 TDP1 CPT 5.8µM, DT40 TDP1 no CPT 7.3µM, RORg inh 22µM, IL-1B inflam inh inactive, VP16 counter inactive and ELG1 repair inh inconclusive.
Cn1c(OCc2ccc3c(c2)OCO3)nc2c1c(=O)n(Cc1ccc(Cl)c(Cl)c1)c(=O)n2C was read as DT40 TDP1 CPT inconclusive, DT40 TDP1 no CPT inconclusive, RORg inh inactive, IL-1B inflam inh inactive, VP16 counter inactive and ELG1 repair inh inactive.
Screening N#CCSc1nnc(C2CCCCC2)n1Cc1ccccc1 returned DT40 TDP1 CPT 10µM, DT40 TDP1 no CPT inactive, RORg inh inactive, IL-1B inflam inh inactive, VP16 counter inactive and ELG1 repair inh inactive.
CCOC(=O)c1ccc(NC(=O)C2(c3ccc(Cl)cc3)CCCC2)cc1 was read as DT40 TDP1 CPT 16µM, DT40 TDP1 no CPT inconclusive, RORg inh inconclusive, IL-1B inflam inh inactive, VP16 counter inactive and ELG1 repair inh inactive.
CN(CC(=O)Nc1ccccc1Cl)C(=O)c1ccc(Cl)c(S(=O)(=O)N2CCCCCC2)c1 was read as DT40 TDP1 CPT inactive, DT40 TDP1 no CPT inconclusive, IL-1B inflam inh inactive and ELG1 repair inh inconclusive.
`CCC(=O)Nc1ccc(CC)cc1-c1nc2ccccc2n(CC(=O)Nc2cccc(OC)c2)c1=O` gave DT40 TDP1 CPT inconclusive and DT40 TDP1 no CPT inactive.
Screening Nc1nc(N)nc(-c2ccccc2O)n1 returned DT40 TDP1 CPT inactive, DT40 TDP1 no CPT inactive, RORg inh inactive, IL-1B inflam inh inconclusive, VP16 counter inactive and ELG1 repair inh inconclusive.
COc1ccc(C2NC(=O)NC(C)=C2C(=O)OC2CCCC(C)C2)cc1 (stereo unspecified) was read as DT40 TDP1 CPT inconclusive, DT40 TDP1 no CPT inconclusive, RORg inh inconclusive, IL-1B inflam inh inconclusive, VP16 counter inactive and ELG1 repair inh inactive.
For COc1ccc(C(=O)N2CCN(c3ccc(C)cc3C)CC2)cc1OC the results were DT40 TDP1 CPT 20.6µM, DT40 TDP1 no CPT 25.9µM, RORg inh inactive, IL-1B inflam inh inactive, VP16 counter inactive and ELG1 repair inh inactive.
Screening Cc1nnc(NC(=O)CSc2nnc(CC(=O)Nc3ccccc3F)n2C)s1 returned DT40 TDP1 CPT inactive, DT40 TDP1 no CPT inactive, RORg inh inactive, IL-1B inflam inh inactive, VP16 counter inactive and ELG1 repair inh inactive.
`COCCCNC(=O)/C(C#N)=C/c1c(N2CCN(c3ccccc3)CC2)nc2ccccn2c1=O` gave DT40 TDP1 CPT inconclusive, DT40 TDP1 no CPT 15µM, RORg inh inactive, IL-1B inflam inh inactive, VP16 counter inactive and ELG1 repair inh inconclusive.
Screening COC(=O)c1ccc(C2c3c(oc4ccc(C)cc4c3=O)C(=O)N2Cc2ccc3c(c2)OCO3)cc1 (stereo unspecified) returned DT40 TDP1 CPT inactive and DT40 TDP1 no CPT inactive.
